Source: the OligoGym collection

What follows are sequences tested against GPX1 (assay: pooled miR-30 sensor sort-seq; sequence = guide strand). Details: shRNA.
Note: reference of the scale not given here.

Sequence	sensor-assay potency score (higher = more potent)
ACATCGTTGCGACACACCGGAG	-1.77
AACATCGTTGCGACACACCGGA	-0.00294
ATTCTCGATAAGTAGTACCTTG	-0.704
TTCCAGGCAACATCGTTGCGAC	-1
TTCATCTGGGTGTAGTCCCGGA	-0.32
ATTCAGAATCTCTTCGTTCTTG	0.126
TTCAGAATCTCTTCGTTCTTGG	0.596
TTCGTTCTTGGCGTTCTCCTGA	0.781
TTGGGGTCGGTCATAAGCGCGG	-1.09
TTTTCTATGAGTCACCGGGATT	-1.88
AATCTCTTCGTTCTTGGCGTTC	-1.08
TAGGTTTAGAGGAAACACCCTC	-0.561

What follows are sequences tested against GPX2 in the same assay as above. Details: shRNA.

Sequence	sensor-assay potency score (higher = more potent)
TATTGGTCTCTTCTAGCAGAGT	-1.55
TTGATGGTTGGGAAGGTGCGGC	-0.796
TTGCAGCTCGTTGAGCTGGGTG	-0.963
TTGGACAAGGGTGAAGGTGGGC	0.00355
TTGAAATCTACCTTCTCCCCAT	0.588
ATACTTGAGACTGTTCAGGATC	-0.893
TTGAGCTGGGTGAAGTCCCGGG	-0.183
